Screening results as filed in PubChem.
This is a sample that favours compounds with a hit; in the whole collection about 1.2% have one here.
VLA-4 inh = inhibition in a human VLA-4 binding assay; P13612; VLA-4 expressing cells, ligand binding flow cytometry; inhibition, % (about 7 µM as worked out from the volumes in the protocol); 0.2% of 330,000 active; AID 2557; in the data active = inhibition above about 50%
Target sequence (P13612 whole entry, looked up): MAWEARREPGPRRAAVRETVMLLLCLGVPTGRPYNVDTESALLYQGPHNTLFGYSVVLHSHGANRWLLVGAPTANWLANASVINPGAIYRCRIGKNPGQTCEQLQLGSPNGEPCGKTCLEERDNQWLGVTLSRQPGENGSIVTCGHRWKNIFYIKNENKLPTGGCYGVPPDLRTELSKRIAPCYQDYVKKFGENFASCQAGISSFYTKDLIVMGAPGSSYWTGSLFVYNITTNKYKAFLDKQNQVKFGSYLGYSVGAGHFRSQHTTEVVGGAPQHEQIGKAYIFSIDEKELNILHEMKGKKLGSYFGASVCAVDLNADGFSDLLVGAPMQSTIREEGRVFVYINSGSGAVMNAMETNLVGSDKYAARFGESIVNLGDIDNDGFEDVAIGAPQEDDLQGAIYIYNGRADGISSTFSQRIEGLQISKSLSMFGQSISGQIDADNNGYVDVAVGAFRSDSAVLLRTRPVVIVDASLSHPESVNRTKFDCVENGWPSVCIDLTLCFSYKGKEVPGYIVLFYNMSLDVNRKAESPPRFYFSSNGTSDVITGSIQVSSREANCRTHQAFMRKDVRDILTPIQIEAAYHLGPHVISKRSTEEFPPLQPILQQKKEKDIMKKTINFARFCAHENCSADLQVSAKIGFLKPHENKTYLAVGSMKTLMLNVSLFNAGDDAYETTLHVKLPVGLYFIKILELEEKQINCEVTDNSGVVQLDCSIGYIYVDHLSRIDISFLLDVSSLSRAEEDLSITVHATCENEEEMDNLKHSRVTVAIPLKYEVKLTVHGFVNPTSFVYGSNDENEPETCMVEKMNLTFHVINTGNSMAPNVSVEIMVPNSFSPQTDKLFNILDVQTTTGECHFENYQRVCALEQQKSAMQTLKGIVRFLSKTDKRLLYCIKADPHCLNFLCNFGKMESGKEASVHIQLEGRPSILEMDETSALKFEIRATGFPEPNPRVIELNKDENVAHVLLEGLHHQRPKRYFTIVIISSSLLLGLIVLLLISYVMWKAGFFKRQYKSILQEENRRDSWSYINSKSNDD
ABCB6 inh MLPCN = blocks the human ABCB6 transporter; K562-ABCB6 porphyrin accumulation, flow cytometry, 1 h; stronger effect = lower value; 0.19% of 360,000 active; fluorescence ratio to DMSO, % at 10 µM;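 active = fluorescence ratio to DMSO below 75%, the collection mean minus 3 SD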;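 also: signal is porphyrin accumulated inside mitochondria; 100% equals median channel fluorescence of DMSO control wells; lower ratio means ABCB6 inhibition with less porphyrin fluorescence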
Platelet DG rel = modulates dense granule release in human platelets; human platelet-rich plasma, SFLLRN dense granule ATP release, luminescence; inhibition, %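 (compounds screened at 7.5 µM in platelet-rich plasma)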; 0.22% of 300,000 active; AID 1663;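 active = mean replicate score, as percent of positive control, at or above 50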
CR mimetic SO = lowers age-related superoxide in aged yeast cells. S. cerevisiae aged cells, superoxide DHE fluorescence; stronger effect = lower value. superoxide response (% of plate mean), % at 10 µM. 0.18% of 330,000 active. AID 2690;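 active = superoxide response under a set limit, about three screen SD below normal, cut at about 65% in these data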;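 also: yeast aged for seven days with compound at 30 °C before DHE staining; 100% = average MFI of all compound-treated wells on the plate with controls excluded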
SKN-1 block = C. elegans SKN-1 inhibition; AID 624304; C. elegans VP596 Pgst-4::GFP/RFP ratio, acrylamide-induced, 24 h; 0.49% of 360,000 active; inhibition, % at 21.8 µM;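 active = interference check ratio from 0.5 to 1.5 plus GFP to RFP signal ratio inhibition reaching or exceeding a fixed threshold, cut at about 30% in these data, passing the limit was not always enough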
Active calls of the source: *.

`CSC1=NC=C(C#N)C2=NC(c3ccc(Cl)cc3)NN12` (stereo unspecified) gave ABCB6 inh MLPCN 91 and SKN-1 block -10.
CC(C)CC(=O)Nc1ccc(Nc2ccccc2)cc1 was read as VLA-4 inh 14, ABCB6 inh MLPCN 85, Platelet DG rel -3, CR mimetic SO 97 and SKN-1 block 35*.
`COc1ccc(/C=C/C(=O)NC(=S)NNC(=O)c2ccco2)cc1` gave VLA-4 inh -15, ABCB6 inh MLPCN 106, Platelet DG rel -2, CR mimetic SO 165 and SKN-1 block 3.
`Oc1cccc(C=NNc2ccccn2)c1` gave ABCB6 inh MLPCN 87 and SKN-1 block 10.
Screening C[C@H](NC(=O)C[C@@H]1C=C[C@@H](NC(=O)CN2CCOCC2)[C@@H](CO)O1)c1ccccc1 returned SKN-1 block -9.
For Cc1ccc(C(=O)NCCN2CCC(n3c(=O)[nH]c4ccccc43)CC2)cc1C the results were ABCB6 inh MLPCN 100 and SKN-1 block 10.
Screening O=C(NCc1ccccc1)NS(=O)(=O)c1ccccc1Cl returned VLA-4 inh 0, ABCB6 inh MLPCN 101, Platelet DG rel 3, CR mimetic SO 103 and SKN-1 block -13.
Screening Cc1ccc(N=C2NC(=O)/C(=C\c3ccc(C)s3)S2)cc1 returned VLA-4 inh -29, ABCB6 inh MLPCN 102, Platelet DG rel 2, CR mimetic SO 98 and SKN-1 block 38*.
COC(=O)c1ccc(=O)c2nc3/c(=C/O)c(O)cc(=O)c3[nH]c12 was read as VLA-4 inh -12, ABCB6 inh MLPCN 98, CR mimetic SO 45* and SKN-1 block 0.
`CC(=O)c1ccc(N2CCN(C(=O)c3cc(-c4cccnc4)nc4ccc(Br)cc34)CC2)cc1` gave VLA-4 inh 0, ABCB6 inh MLPCN 92, Platelet DG rel 8, CR mimetic SO 90 and SKN-1 block -2.
Screening CCCCc1c(C)c(C#N)c2nc3ccccc3n2c1NCCN(C)C returned ABCB6 inh MLPCN 101, Platelet DG rel 1 and SKN-1 block 9.
`O=C1CC(Cc2ccc(Cl)cc2)C(=O)N1c1ccccn1` (stereo unspecified) gave VLA-4 inh 5, ABCB6 inh MLPCN 73*, Platelet DG rel -9, CR mimetic SO 91 and SKN-1 block -11.
For Cc1cc(-c2n[nH]c(=S)n2/N=C/c2cccc(O)c2)n[nH]1 the results were VLA-4 inh 0, ABCB6 inh MLPCN 91, Platelet DG rel -4, CR mimetic SO 65* and SKN-1 block 1.
For CCN(CCCNc1cc2c(c(N)c1S(=O)(=O)O)C(=O)c1ccccc1C2=O)c1ccccc1 the results were ABCB6 inh MLPCN 153 and SKN-1 block 15.
Screening O=C(c1ccc(Cl)cc1)C1CCCN(Cc2ccc(Oc3ncccn3)cc2)C1 (stereo unspecified) returned VLA-4 inh 6, ABCB6 inh MLPCN 100, Platelet DG rel 52*, CR mimetic SO 103 and SKN-1 block -8.
For COc1ccc(CCNC(=O)c2cc3ccc(Cl)cc3nc2N)cc1 the results were ABCB6 inh MLPCN 92 and SKN-1 block 15.
`CCOc1ccc2nc(NC(=O)c3ccccn3)sc2c1` gave VLA-4 inh 6, ABCB6 inh MLPCN 100, Platelet DG rel 81*, CR mimetic SO 107 and SKN-1 block 22.
For COCCNc1nc(-c2ccccc2F)c2sc(-c3ccccc3)cc2n1 the results were ABCB6 inh MLPCN 95 and SKN-1 block -2.
`O=C(C(Cc1ccccc1)n1cccc1)N1CCN(c2ncccn2)CC1` (stereo unspecified) gave VLA-4 inh 0, ABCB6 inh MLPCN 92, Platelet DG rel 50*, CR mimetic SO 100 and SKN-1 block -3.
Screening Cc1cccc(C)c1NC(=O)C(c1ccccc1)N1CCN(C/C=C/c2ccccc2)CC1 (stereo unspecified) returned ABCB6 inh MLPCN 94 and SKN-1 block 17.
`COc1ccc(N=Nc2ccc3ccccc3c2)c(O)c1` gave VLA-4 inh 4, ABCB6 inh MLPCN 99, Platelet DG rel 9, CR mimetic SO 96 and SKN-1 block 33*.
COC(=O)C[C@@H]1OC[C@H](Cc2ccccc2)N1S(=O)(=O)c1ccc(C)cc1 was read as SKN-1 block 17.
CCN(CC)C(=O)CCSc1nnc(-c2ccncc2)o1 was read as VLA-4 inh 4, ABCB6 inh MLPCN 101, Platelet DG rel -6, CR mimetic SO 100 and SKN-1 block 5.
For CCCCNC(=O)c1cnc(Cc2c[nH]c3ccccc23)c(I)c1 the results were ABCB6 inh MLPCN 100 and SKN-1 block 18.
For ON1C(c2ccc(Cl)cc2Cl)N(O)[C@H]2CCCC[C@H]21 (stereo partly specified) the results were VLA-4 inh -1, ABCB6 inh MLPCN 105, Platelet DG rel -2, CR mimetic SO 89 and SKN-1 block -9.
`Cn1nnnc1SCC(=O)N1CCN(c2ccccc2)CC1` gave VLA-4 inh -6, ABCB6 inh MLPCN 102, Platelet DG rel -1, CR mimetic SO 95 and SKN-1 block -7.
Screening O=[N+]([O-])c1ccccc1NCCOc1ccccc1 returned VLA-4 inh 13, ABCB6 inh MLPCN 94, Platelet DG rel -10, CR mimetic SO 101 and SKN-1 block 46*.
Screening CN1/C(=C\C(=O)CSc2nnc(NCc3ccccc3)s2)C(C)(C)c2ccccc21 returned VLA-4 inh 2, ABCB6 inh MLPCN 149, Platelet DG rel -10, CR mimetic SO 100 and SKN-1 block 45*.
For CCC1(c2ccccc2)NC(=O)N(CC(=O)Nc2cccnc2Cl)C1=O (stereo unspecified) the results were VLA-4 inh -6, ABCB6 inh MLPCN 99, CR mimetic SO 100 and SKN-1 block -11.
For N=C1c2ccccc2CN1NC(=O)CC12CC3CC(CC(C3)C1)C2 the results were VLA-4 inh 8, ABCB6 inh MLPCN 103, Platelet DG rel 15, CR mimetic SO 56* and SKN-1 block 12.
Screening CC1(Cc2ccc(OC(F)(F)F)cc2)C(=O)Nc2ccc(S(=O)(=O)NC3CCCCC3)cc21 (stereo unspecified) returned ABCB6 inh MLPCN 95 and SKN-1 block -10.
For CC(NC(=O)CCc1nc2cc(S(=O)(=O)N3CCOCC3)ccc2n1C)c1ccc(S(N)(=O)=O)cc1 (stereo unspecified) the results were VLA-4 inh 22, ABCB6 inh MLPCN 100, Platelet DG rel 55*, CR mimetic SO 96 and SKN-1 block -17.
CCOC(=O)c1sc(N2C(=O)C(O)=C(C(=O)c3ccc(C)o3)C2c2cccc([N+](=O)[O-])c2)nc1C (stereo unspecified) was read as VLA-4 inh -5, ABCB6 inh MLPCN 99, Platelet DG rel 51*, CR mimetic SO 112 and SKN-1 block 3.
`O=C(O)C1=C2C(=O)Nc3cccc(c32)C2(C1)C(=O)Nc1ccccc12` (stereo unspecified) gave ABCB6 inh MLPCN 103 and SKN-1 block 36*.
